Giardia kill: Giardia lamblia killing. Giardia lamblia trophozoite viability. activity change, % at 7.66 µM, hits read low. AID 540267. actives 0.15% (n = 340,000); in the data active = activity change below about -80%; inconclusive = between about -30% and that limit;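 also: parasites exposed to compound for two days anaerobically before the ATP read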
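Each well holds 100 Giardia trophozoites and compound. After two days (48 hrs) at 37 deg C in anaerobic conditions, ATP is quantified by luminescence.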
S-ASM inh: human S-ASM enzyme inhibition. P17405. placental ASM, HMU-PC fluorogenic substrate, 60 min. Potency, µM (series often up to 57.5 µM), most hits filed as inhibitors. actives 0.006% (n = 340,000)
Target sequence (P17405 47-631 limits assumed): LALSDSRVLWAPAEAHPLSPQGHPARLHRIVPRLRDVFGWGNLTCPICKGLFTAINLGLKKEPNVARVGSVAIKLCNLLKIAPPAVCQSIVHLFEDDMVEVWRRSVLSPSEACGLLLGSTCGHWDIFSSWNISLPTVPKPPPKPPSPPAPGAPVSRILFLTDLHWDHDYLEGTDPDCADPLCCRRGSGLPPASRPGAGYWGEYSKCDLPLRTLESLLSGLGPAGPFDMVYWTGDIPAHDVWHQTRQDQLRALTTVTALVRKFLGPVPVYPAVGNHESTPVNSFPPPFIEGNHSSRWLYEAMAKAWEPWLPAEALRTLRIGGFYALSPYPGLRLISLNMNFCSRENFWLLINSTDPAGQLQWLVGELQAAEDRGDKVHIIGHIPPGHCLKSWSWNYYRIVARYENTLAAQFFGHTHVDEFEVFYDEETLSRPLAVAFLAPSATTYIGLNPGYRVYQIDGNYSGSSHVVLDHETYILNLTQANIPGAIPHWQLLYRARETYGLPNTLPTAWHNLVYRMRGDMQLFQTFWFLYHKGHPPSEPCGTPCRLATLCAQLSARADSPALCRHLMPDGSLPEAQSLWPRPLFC
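Human placenta-derived ASM preincubated with compound 10 min at room temperature, then reacted with 9 uM (final) fluorogenic HMU-PC substrate for 60 min at 37 C. Stop solution raises pH to 10; fluorescence read at Ex 386/Em 447 nm.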
MCF10A rereplic: inducers of DNA re-replication in MCF 10A breast cells; MCF 10A DNA re-replication, Hoechst nuclear intensity, 48 h; Potency, µM (doses to about 46.1 µM), hits mostly activators; actives 2.9% (n = 350,000); AID 624296; also: nearly all actives have a fitted effect of over 50% in size
SW480 rereplic: induces DNA re-replication in SW480 colon adenocarcinoma cells | actives 1.8% (n = 340,000) | SW480 DNA re-replication, Hoechst DNA content imaging, 48 h | AID 624297 | Potency, µM (highest dose often 46.1 µM), hits mostly activators; also: nearly all actives have a fitted effect of over 55% in size
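DNA re-replication was detected as more nuclei of elevated Hoechst intensity after 48 hr exposure to compound (23 nL pinned per well of 250 cells).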
KB-V1 cytotox: KB-V1 MDR subline cytotoxicity | Potency, µM (doses to about 46.1 µM), usual class: cytotoxic | KB-V1 MDR cells viability, CellTiter-Glo, 72 h | actives 3.4% (n = 400,000) | AID 1347076; also: nearly all actives have a fitted effect of over 60% in size
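In this primary screen, KB-V1 cells overexpressing P-gp are incubated with library compounds (lowest to highest concentration) for 72 h at 37 degrees C before a luminescent ATP viability read.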
KB-3-1 tox: kills parental KB-3-1 adenocarcinoma cells; actives 1.4% (n = 400,000); Potency, µM (series often up to 46.1 µM), actives largely listed as cytotoxic; KB-3-1 viability, CellTiter-Glo ATP luminescence, 72 h; also: nearly all actives have a fitted effect of over 60% in size
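Cytotoxicity measured as CellTiter-Glo luminescence after 72 h at 37 C. Compound titrations were pinned onto drug-naive KB-3-1 parental adenocarcinoma cells grown in DMEM with 10% FBS, and normalized data fitted to concentration-response curves.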
Hits are given with their value; n = inactive; u = inconclusive; x = no result shown; ! = a repeat was not active. Shown are actives, neighbours in structure and some others; about 6.9% of the full set was active somewhere. Unless noted, calls follow the shape of the dose curve; as a rule, active = well fitted curve in the direction sought with a large enough effect; inconclusive = small, poorly fitted or top-dose-only effect, or another doubt; inactive = no such curve, though single readings can be large; an effect the other way counts as inactive or inconclusive.

SMILES	Giardia kill	S-ASM inh	MCF10A rereplic	SW480 rereplic	KB-V1 cytotox	KB-3-1 tox
COc1ccc(-n2c(C)cc(-c3cn4cccc(C)c4n3)c2C)cc1	n	n	u	n	n	n
COCCNS(=O)(=O)c1cc(OC)c(C)cc1C	n	n	u	n	u	n
C=CCC[C@H](Cc1ccc(F)cc1)C(=O)OC[C@@H](Cc1c[nH]c2ccccc12)NC(=O)[C@@H](CC=C)CC(=O)N[C@@H](CO)Cc1ccccc1	n	n	18.4µM	u	n	u
Cc1ccn2c(NC3CCCCC3)c(-c3cccc(-c4cccc(Cl)c4)c3)nc2c1	n	n	21µM	u	n	n
Cc1cc2[nH]c(=O)c(=O)[nH]c2cc1S(=O)(=O)N1CCN(c2cccc(C(F)(F)F)c2)CC1	u	20µM	16µM	n	n	n
CCOC(=O)C1=C(CC)Nc2ccccc2N=C1NC(=O)c1ccc(C)c(S(=O)(=O)N2CCOCC2)c1	n	n	n	n	u	n
O=C(CC(=O)c1ccncc1)c1ccccc1	n	n	n	n	18.4µM	n
Cc1ccccc1Sc1ncnc2onc(C)c12	n	n	u	n	n	u
c1ccc(CNCCCNCCCCNCCCNCc2ccccc2)cc1	n	n	6.5µM	u	u	u
COc1ccc(/C=C2\C(=O)NCC(=O)N2Cc2ccccc2)cc1	n	n	u	16µM	u	u
Cc1ccc(-n2c(=O)c3c4c(sc3n(Cc3cc(=O)n5cc(Cl)ccc5n3)c2=O)CCC4)cc1C	x	x	x	x	n	u
CNC(=S)Nc1ccc(-c2nc3ccc(C)cc3s2)cc1	n	n	22.4µM	u	n	n
COC(=O)[C@]12CCCCC=C1N(Cc1ccc3c(c1)OCO3)C(=O)[C@H](CC(=O)N1CCC(c3ccccc3)CC1)C2	x	x	x	x	n	n
NC(=O)c1cc([N+](=O)[O-])ccc1NCc1ccc(C(=O)O)cc1	n	n	u	n	n	n
COc1ccc(N2CCN(C(=O)C3CCC(Cn4c(=S)[nH]c5ccccc5c4=O)CC3)CC2)cc1 (configuration not stated)	n	n	n	u	2.9µM	18µM
Cc1cc(S(=O)(=O)Nc2ccc3ccccc3c2)c(C)s1	n	n	6.5µM	u	3.3µM	u
COc1ccc(NC(=O)Cn2nc(-c3ccccc3)c3cnc4ccc(C)cc4c32)cc1	x	x	x	x	n	n
O=C1CC(c2cccc([N+](=O)[O-])c2)c2cc3c(cc2N1)CCC3 (configuration not stated)	n	n	u	u	u	u
CC(C)N(C(=S)Nc1cc(S(=O)(=O)N2CCOCC2)ccc1Cl)c1ccccc1	n	n	n	n	n	n
COc1ccc(OCC(Cn2cnc3ccccc32)OC(C)=O)cc1 (configuration not stated)	n	n	n	n	u	n
COc1cccc(C2CC(=O)Nc3cc(C)c(C)cc32)c1 (configuration not stated)	x	x	x	x	20.6µM	u
Cc1cccc(N2CCN(C(=O)C3CCCN(S(=O)(=O)c4ccc5c(c4)oc(=O)n5C)C3)CC2)c1C (configuration not stated)	x	x	x	x	n	7.3µM
O=C(c1cccs1)N(Cc1ccco1)c1ccc(O)cc1	n	x	x	x	n	n
O=C(c1cccc(F)c1)N1CCN(c2cccc(Cl)c2)CC1	n	n	u	u	12µM	21µM
Cc1cccc(C2(c3cccc(C)c3)CC2C(=O)Nc2ccc([N+](=O)[O-])cc2O)c1 (configuration not stated)	n	u	u	u	4.6µM	21µM
SMILES	Giardia kill	S-ASM inh	MCF10A rereplic	SW480 rereplic	KB-V1 cytotox	KB-3-1 tox
CCOC(=O)N1CCN(CCC(=O)Nc2ccc(Br)c(C)c2)CC1	n	n	n	n	18µM	u
CCCCc1nc(N2CCN(C(=O)c3ccco3)CC2)c(C#N)c2c1CCCC2	n	n	u	u	u	u
CC(=O)NC(=S)NNC(=O)CCc1ccccc1	n	n	n	n	n	n
CC12CC(c3ccccc3O1)N(C(=O)c1ccco1)C(=S)N2c1ccccc1 (configuration not stated)	n	n	23.1µM	n	n	n
Cc1ccc(-c2cc(-c3ccc4c(c3)NC(=O)CO4)nc3c2COc2ccc(C)cc2-3)cc1	x	x	x	x	n	n
CCCCn1nc(C(=O)Nc2ccccc2N2CCCC2)c2ccccc2c1=O	n	n	u	n	3.7µM	n
COc1cc(Cl)c(C)cc1NS(=O)(=O)c1c(C)nc2sccn2c1=O	x	x	x	x	u	n
CC(NCc1ccc(-c2ccccc2)cc1)C(O)c1ccccc1 (configuration not stated)	n	n	26µM	4.1µM	n	n
Cc1ccc(-c2noc(CSc3nnc(Cc4ccccc4)n3-c3cccc(C)c3)n2)cc1	n	n	18µM	n	n	u
COc1ccc(-c2csc(Nc3ccc(S(N)(=O)=O)cc3)n2)cc1	n	n	10µM	u	n	u
Cc1cccc(-n2c3nc(=O)n(C)c(=O)c-3cc3c(C)nn(-c4ccccc4)c32)c1C	x	x	x	x	u	n
CCc1ccc(-n2nc(C)c3c(C)cc(=O)n(CC(=O)N(CC)Cc4ccccc4)c32)cc1	x	x	x	x	n	n
CCc1ccc(NC(=O)c2c(C(=O)Nc3ccccc3)sc3nc(C)cc(=O)n23)cc1	n	n	18.4µM	n	n	n
Cc1ccc(/C=C/c2onc(C)c2S(=O)(=O)N2CCC(C(=O)N3CCN(c4ccccc4F)CC3)CC2)cc1	x	x	x	x	n	n
Cc1ccc(NC(=O)N2N=C(c3ccc(F)cc3)CC2c2ccc(F)cc2)cc1 (configuration not stated)	n	n	n	5.17µM	23.1µM	n
CCCNC(=O)c1ccc2c(c1)ncn2-c1ccccc1OC	n	n	n	n	n	n
Cc1cccc(C(=O)NCCc2nc3ccccc3n2Cc2ccc(Cl)cc2)c1	x	x	x	x	10.3µM	u
CCN(CC)c1nc(SCCOC(=O)Nc2ccccc2)nc(N(CC)CC)n1	n	n	9.2µM	n	21µM	n
COc1cccc(NC(=O)N2CCCC(C(=O)Nc3ccccc3OC)C2)c1 (configuration not stated)	n	n	n	n	21µM	n
CCN(C1CCS(=O)(=O)C1)S(=O)(=O)c1ccc(OC)c(OC)c1 (configuration not stated)	n	n	n	n	n	n
CCOc1ccccc1C(=O)NC1CCN(Cc2nnnn2C2CCCC2)CC1	n	n	n	n	9.2µM	n
CCC(C)(C)NC(=S)Nc1ccc(-c2nc3ccc(C)cc3s2)cc1	n	n	u	u	n	n
N#C/C(=C/c1ccc(N2CCCCC2)cc1)c1cccc(F)c1	n	n	n	n	u	n

Screening results (PubChem BioAssay)
